CHX counter – counter-screen hit for Shiga toxin inhibitors, cycloheximide; cell reporter, cycloheximide protein synthesis inhibition counterscreen; max response, %; 300,000 tested, 12% active; in the data active means max response mostly above about 13%, no sharp cut-off; inactive means mostly below about 14%; further: read at 38.3 µM for the half of the compounds with a filed dose; 0% is about no effect
Pf growth 48h – P. falciparum growth inhibition at 48 hours (one generation) | P. falciparum luciferase growth in erythrocytes, 48 h | Potency, µM (highest dose often 28.7 µM), without a hit: at the highest dose activity change, negative = inhibition, usual class: inhibitors | 310,000 tested, 5.9% active; further: potency means the concentration at half of the fitted maximal effect; on the % scale 0 is the no-effect control and ±100 the full control effect
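Luciferase-expressing parasites in RBCs, 2% Hct / 0.1% parasitemia final; RPMI 1640 + 0.5% Albumax; 37 C, 5% CO2, one generation; luminescence read-out, lower signal = inhibition.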
Shiga inhibitor – Shiga toxin inhibition; Vero cells, Shiga toxin protein synthesis inhibition reporter; inhibition, % at 38.7 µM; 290,000 tested, 9.2% active; AID 2315; in the data active means inhibition mostly above about 28%, no sharp cut-off; inactive means mostly below about 43%; further: 0% is about no effect
Pf growth 96h – inhibits malaria parasite growth, 96 h; P. falciparum luciferase reporter growth, 96 h; Potency, µM (titrated, usually from 28.7 µM), inactives show at the highest dose activity change, negative = inhibition, usual class: inhibitors; 320,000 tested, 6.9% active; AID 504834; further: potency means the concentration at half of the fitted maximal effect; on the % scale 0 is the no-effect control and ±100 the full control effect
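Luminescence readout: decreased luciferase signal marks inhibited growth of reporter-expressing P. falciparum in infected red cells (2% hematocrit, 0.05% parasitemia final), exposed to compound two generations (96 h, 37 C, 5% CO2).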
* marks the source's active call; other numbers are inactive results; i = inactive; ? = inconclusive; . = no result given; [ ] = remark or other dose. Sampled rows, rich in hits. Any-hit rate of the full collection: about 21%. Unless noted, the call rests on the fitted dose curve; in most records, active means well fitted inhibition curve with a large enough effect; inconclusive means small, poorly fitted or top-dose-only effect, or another doubt; inactive means no such curve, though single readings can be large or run the other way.

SMILES | CHX counter | Pf growth 48h | Shiga inhibitor | Pf growth 96h
N=C1c2ccccc2CN1CC(=O)c1ccccc1 | 41* | 174% | 40* | 225%
Cn1sc(=O)n(Cc2ccccc2)c1=O | -10 | . | -9 | .
CCCn1c(NC(=O)c2ccc(Br)cc2)nc2ccccc21 | 9 | . | -2 | 2.9µM*
C/C(CC(=O)Nc1ccc(Cl)c(C(F)(F)F)c1)=N\NC(=O)c1cnccn1 | 41* | ? | 74* | -8%
CC(=O)c1cccc(Nc2nc(-c3ccccc3)cs2)c1 | 33* | -11% | 107* | ?
CCOC(=O)c1ccc(NC(=O)C2CC2)cc1 | 22* | 64% | 72* | ?
COc1ccc(CN2CCN(CCc3ccccc3)C(CCO)C2)c(O)c1 (stereo not drawn) | -2 | 10µM* | -8 | 18%
Cc1cc(N2CC(C)OC(C)C2)nc2ccccc12 (stereo not drawn) | -4 | 93% | 15 | 9%
Cc1nc(N)sc1-c1csc(Nc2ccc(S(N)(=O)=O)cc2)n1 | -2 | 13% | -10 | -23%
CNC(=O)CSc1nc2cccnc2n1-c1ccc(F)cc1 | -2 | -25% | -2 | ?
COc1ccc(/C(O)=C2\C(=O)C(=O)N(c3cc(C)on3)C2c2cccc(OC)c2OC)cc1C (stereo not drawn) | -2 | ? | -11 | -2%
Fc1ccc(F)c(C2=NNC(=Nc3ccccc3F)SC2)c1 | 130* | ? | 150* | ?
CC(=O)Oc1ccc2nc(-c3ccc(Br)o3)oc(=O)c2c1 | 0 | 13% | -2 | 107%
CCOc1cc(C(=O)N2CCC3(CC2)NCCc2[nH]cnc23)cc(OCC)c1OCC | -2 | -3% | 13 | 12%
Nc1nnn(Cc2ccccc2)n1 | -1 | -11% | -4 | -7%
CN(C)c1ccc(/C=C/C(=O)c2c(O)c3ccccc3oc2=O)cc1 | 9 | 118% | 20 | 94%
Cc1ccc(C(=O)Nc2ccc(N3CCN(C(=O)c4cccs4)CC3)cc2)c(Cl)c1 | 5 | 9.3µM* | 20 | 48%
CC(C)c1ccc(N(CC(=O)O)S(=O)(=O)c2cccnc2)cc1 | -3 | . | -23 | -3%
COc1ccc(-c2nnc(-c3ccc(Br)o3)o2)cc1OC | 11* | 21% | 35 | ?
CCOc1ccc2nc(-c3cc(NC(C)=O)ccc3O)sc2c1 | 35* | 168% | 51 | 47%
CCCCCC(=O)N[C@@H](c1ccccc1)[C@@H](O)C(=O)O[C@H]1C[C@@]2(O)[C@@H](OC(=O)c3ccccc3)C3[C@](C)(C(=O)[C@H](OC(C)=O)C(=C1C)C2(C)C)[C@@H](O)C[C@H]1OC[C@@]31OC(C)=O (stereo partly drawn) | -1 | ? | 3 | ?
Fc1ccc(C(CCCn2nnc(-c3cccnc3)n2)c2ccc(F)cc2)cc1 | 8 | 15µM* | 40 | -9%
Cc1cc(OCC(=O)N2CCOCC2)ccc1NC(=O)c1ccccc1C | 21* | 41% | 19 | 18%
N#CCCn1cc(C(=O)O)c(-c2cccs2)n1 | -3 | -2% | -9 | 23%
Cc1ccc(/C(C#N)=C\c2cn(C)c3ccccc23)cc1 | 19* | -26% | 25* | .
SMILES | CHX counter | Pf growth 48h | Shiga inhibitor | Pf growth 96h
C/C(=N\NC(=O)c1cccc(S(=O)(=O)N2CCOCC2)c1)c1ccc(O)cc1 | . | -20% | . | 0.59µM*
Cc1ccc(N(C(=O)c2csnn2)C(C(=O)NC2CCCCC2)c2cccnc2)cc1 (stereo not drawn) | -6 | -6% | -7 | -2%
COc1ccc(C(C(=O)NC2CCCC2)N(C(=O)c2ccoc2C)c2cc(C)cc(C)c2)cc1 (stereo not drawn) | 1 | -5% | -14 | ?
Cc1nc2ccccc2nc1N/N=C/c1ccc(O)cc1 | 40* | 27% | 53* | 41%
CC(=O)Nc1ccc(S(=O)(=O)N2CCN(C(=O)c3ncoc3-c3ccccc3C)CC2)cc1 | -6 | -17% | -7 | -28%
CC1(C)CCCN(Cc2c(O)ccc3c(=O)c(-c4nc5ccccc5s4)c(N)oc23)C1 | 33* | ? | 77* | ?
N#Cc1c(Cl)nsc1NCCN1CCOCC1 | -1 | ? | -5 | ?
O=[N+]([O-])c1ccc(CSc2ccccn2)cc1 | 39* | . | 48 | 25%
O=C(N/N=C(\Cc1ncc[nH]1)c1ccccc1)c1cccnc1 | -1 | 9.3µM* | 9 | ?
CCOC(=O)C1CCCCN1Cc1ccc(C(F)(F)F)cc1 (stereo not drawn) | -4 | . | -10 | 9.3µM*
OCC1(Cc2ccc(Cl)cc2)CCN(Cc2ccc(Oc3ncccn3)cc2)CC1 | -1 | -12% | -17 | 0%
O=C(N/N=C/c1ccncc1)NC1CCCCC1 | -3 | 0% | -2 | 2%
O=C(C1=C[C@H](c2ccc(C(F)(F)F)cc2)C[C@H](OCc2ccc(CO)cc2)O1)N1CCCCCCC1 | 2 | ? | -2 | 9.3µM*
NC(=O)Cn1cnc(-c2ccccc2)c1 | -3 | 7% | -3 | ?
O=C(Nc1ccc(C(=O)N2CCOCC2)cc1)Nc1ccc(Cl)cc1Cl | 5 | -22% | -11 | -1%
CCCSc1nnc(NC(=O)c2ccco2)s1 | 24* | 218% | 109* | 36%
Nc1cc(N)nc(SCC(=O)Nc2ccc3c(c2)OCO3)n1 | 6 | 4% | -1 | -6%
COc1ccc(C(=O)NCCOC(C)C)cc1OC1CCN(C(C)=O)CC1 | -3 | 11% | 9 | 10µM*
Cc1ccn2cc(-c3cccc(NC(=O)c4ccccc4)c3)nc2c1 | 60* | 32% | 44* | 66%
Cc1ccc(-c2ccc(OCC(=O)N3CCOCC3)cc2)cc1 | 42* | 70% | 62* | .
COc1ccc(C(=O)c2cc3cccc(OC)c3o2)cc1 | 41* | 242% | 98* | 39%
Cn1c(/C=N/NC(=O)c2ccccc2Br)nc2ccccc21 | 15* | ? | 19 | ?
C[n+]1nc(Nc2ccccc2)sc1-c1ccc(O)cc1 | 2 | 7% | -7 | -3%
COc1cc(C(CC(=O)Nc2cc(C)ccn2)N2Cc3ccccc3C2=O)cc(OC)c1OC (stereo not drawn) | -6 | -4% | -8 | -7%
Cc1ccc(OCc2ccc(C(=O)N3CCCC3)o2)c([N+](=O)[O-])c1 | 18 | 0% | 24 | 15%
SMILES | CHX counter | Pf growth 48h | Shiga inhibitor | Pf growth 96h
CCC(C)NC(=O)c1ccc2nc(Cc3ccc(OC)cc3)oc2c1 (stereo not drawn) | 7 | ? | -25 | -11%
COc1cc(S(=O)(=O)N2CCOCC2)cc(C(=O)OCC(=O)NCc2ccco2)c1OC | . | -29% | . | ?
CC1CC(C)CN(S(=O)(=O)c2ccc(C(=O)NCc3ccco3)cc2)C1 (stereo not drawn) | 5 | ? | -7 | 8.3µM*
Cc1ccccc1CCN(C(=O)c1csnn1)C(C(=O)NC1CCCC1)c1ccco1 (stereo not drawn) | -2 | ? | 42 | 3%
CC(=O)c1ccc(COC(=O)c2cc3ccccc3oc2=O)cc1 | 25* | 6% | 22 | 13µM*
O=C(CCCN1C(=O)/C(=C\c2cccc(Br)c2)SC1=S)Nc1cccnc1 | -3 | ? | -10 | 8%
COc1ccc(N=C2NN=C(c3c(C)[nH]c4ccccc34)CS2)cc1 | 5 | ? | -6 | ?
c1ccc(Cc2cc[n+](Cc3ccccn3)cc2)cc1 | 1 | 4.1µM* | 20 | 1µM*
COc1ccc(C(=O)N2CCC(C(=O)O)CC2)c2ccccc12 | -6 | 20% | -5 | 6%
O=C(COC(=O)/C=C/c1ccc(Cl)cc1Cl)NCc1ccco1 | 13 | 4% | 3 | -10%
CC1CCN(Cc2c(O)ccc3c(=O)c(-c4nc5ccccc5s4)c(N)oc23)CC1 | 10 | 0.26µM* | -5 | ?
O=C(N/N=C/c1cc(Cl)cc(Cl)c1O)c1ccncc1 | 1 | 13µM* | -5 | 2.3µM*
COC(=O)C(C)n1cnc2c(nnn2-c2ccccc2)c1=O (stereo not drawn) | -3 | 15% | 16 | 49%

From PubChem BioAssay
